# Results as given in ChEMBL document CHEMBL1961873, “Compounds: GSK PKIS; Assays: Nanosyn kinase panel” (2012).
# Legend:
# [1] = target: Sphingosine kinase 1 (Homo sapiens) (UniProt Q9NYA1); conditions: at 1 µM;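 also: mean SPHK1 inhibition value reported from the GSK PKIS kinase panel screen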
# [2] = target: T1, Sphingosine kinase 2 (Homo sapiens) (UniProt Q9NRA0); conditions: at 0.1 µM
# T1 sequence (whole entry): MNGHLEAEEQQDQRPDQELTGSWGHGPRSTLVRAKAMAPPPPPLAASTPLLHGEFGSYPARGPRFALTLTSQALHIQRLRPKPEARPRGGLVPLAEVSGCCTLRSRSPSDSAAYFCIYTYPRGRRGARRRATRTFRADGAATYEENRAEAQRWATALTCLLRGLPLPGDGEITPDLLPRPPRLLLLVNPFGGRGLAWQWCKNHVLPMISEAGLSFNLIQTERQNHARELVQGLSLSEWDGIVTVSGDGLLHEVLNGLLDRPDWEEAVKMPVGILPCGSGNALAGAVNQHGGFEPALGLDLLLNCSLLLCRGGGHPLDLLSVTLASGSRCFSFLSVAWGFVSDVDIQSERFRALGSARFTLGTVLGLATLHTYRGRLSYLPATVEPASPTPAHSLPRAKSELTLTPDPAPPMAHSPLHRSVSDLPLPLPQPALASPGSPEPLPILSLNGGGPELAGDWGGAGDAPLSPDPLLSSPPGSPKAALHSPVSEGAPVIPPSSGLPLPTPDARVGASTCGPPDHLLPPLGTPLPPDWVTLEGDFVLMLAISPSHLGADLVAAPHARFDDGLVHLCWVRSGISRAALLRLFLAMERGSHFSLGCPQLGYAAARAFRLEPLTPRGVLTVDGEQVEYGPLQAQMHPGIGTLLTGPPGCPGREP
# [3] = target: T1, Sphingosine kinase 2 (Homo sapiens); conditions: at 1 µM
# [4] = target: Casein kinase II subunit alpha (Homo sapiens) (UniProt P68400); conditions: at 0.1 µM
# Casein kinase II subunit alpha (Homo sapiens), sequence (P68400 whole entry, looked up): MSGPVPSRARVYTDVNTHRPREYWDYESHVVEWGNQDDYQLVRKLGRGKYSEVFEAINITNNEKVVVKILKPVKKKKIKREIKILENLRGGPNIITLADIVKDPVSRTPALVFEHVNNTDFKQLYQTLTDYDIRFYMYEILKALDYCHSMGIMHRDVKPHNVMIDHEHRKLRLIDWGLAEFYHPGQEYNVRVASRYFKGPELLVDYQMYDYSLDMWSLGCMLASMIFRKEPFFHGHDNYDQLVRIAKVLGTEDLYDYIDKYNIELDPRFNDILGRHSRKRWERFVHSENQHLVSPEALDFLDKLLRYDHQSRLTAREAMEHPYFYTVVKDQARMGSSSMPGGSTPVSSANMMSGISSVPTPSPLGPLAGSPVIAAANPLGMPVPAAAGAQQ
# [5] = target: Casein kinase II subunit alpha (Homo sapiens) (UniProt P68400); conditions: at 1 µM
# [6] = target: T2, Inhibitor of nuclear factor kappa-B kinase subunit alpha (Homo sapiens) (UniProt O15111); conditions: at 0.1 µM
# T2 sequence (whole entry): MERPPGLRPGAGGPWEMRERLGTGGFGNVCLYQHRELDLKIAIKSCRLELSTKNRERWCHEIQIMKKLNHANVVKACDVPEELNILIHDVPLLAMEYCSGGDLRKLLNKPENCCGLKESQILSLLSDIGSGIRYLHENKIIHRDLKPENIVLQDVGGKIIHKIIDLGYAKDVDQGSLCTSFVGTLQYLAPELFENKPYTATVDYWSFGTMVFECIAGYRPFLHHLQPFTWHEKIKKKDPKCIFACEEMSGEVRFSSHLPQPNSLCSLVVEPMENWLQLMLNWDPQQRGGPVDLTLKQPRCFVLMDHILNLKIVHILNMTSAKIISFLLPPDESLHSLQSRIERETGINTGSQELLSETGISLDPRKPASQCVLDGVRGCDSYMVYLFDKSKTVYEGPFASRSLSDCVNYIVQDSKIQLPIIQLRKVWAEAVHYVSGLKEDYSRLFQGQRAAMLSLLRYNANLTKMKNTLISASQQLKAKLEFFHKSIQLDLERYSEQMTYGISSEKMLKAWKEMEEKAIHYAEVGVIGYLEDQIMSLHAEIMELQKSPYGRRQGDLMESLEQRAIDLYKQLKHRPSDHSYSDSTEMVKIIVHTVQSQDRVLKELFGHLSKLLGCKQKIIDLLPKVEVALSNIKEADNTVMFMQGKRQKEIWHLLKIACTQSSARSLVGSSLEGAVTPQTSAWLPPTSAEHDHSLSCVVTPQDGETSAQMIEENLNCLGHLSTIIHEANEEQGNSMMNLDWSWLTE
# [7] = target: T2, Inhibitor of nuclear factor kappa-B kinase subunit alpha (Homo sapiens); conditions: at 1 µM
# [8] = target: T3, Inhibitor of nuclear factor kappa-B kinase subunit beta (Homo sapiens) (UniProt O14920); conditions: at 0.1 µM
# T3 sequence (whole entry): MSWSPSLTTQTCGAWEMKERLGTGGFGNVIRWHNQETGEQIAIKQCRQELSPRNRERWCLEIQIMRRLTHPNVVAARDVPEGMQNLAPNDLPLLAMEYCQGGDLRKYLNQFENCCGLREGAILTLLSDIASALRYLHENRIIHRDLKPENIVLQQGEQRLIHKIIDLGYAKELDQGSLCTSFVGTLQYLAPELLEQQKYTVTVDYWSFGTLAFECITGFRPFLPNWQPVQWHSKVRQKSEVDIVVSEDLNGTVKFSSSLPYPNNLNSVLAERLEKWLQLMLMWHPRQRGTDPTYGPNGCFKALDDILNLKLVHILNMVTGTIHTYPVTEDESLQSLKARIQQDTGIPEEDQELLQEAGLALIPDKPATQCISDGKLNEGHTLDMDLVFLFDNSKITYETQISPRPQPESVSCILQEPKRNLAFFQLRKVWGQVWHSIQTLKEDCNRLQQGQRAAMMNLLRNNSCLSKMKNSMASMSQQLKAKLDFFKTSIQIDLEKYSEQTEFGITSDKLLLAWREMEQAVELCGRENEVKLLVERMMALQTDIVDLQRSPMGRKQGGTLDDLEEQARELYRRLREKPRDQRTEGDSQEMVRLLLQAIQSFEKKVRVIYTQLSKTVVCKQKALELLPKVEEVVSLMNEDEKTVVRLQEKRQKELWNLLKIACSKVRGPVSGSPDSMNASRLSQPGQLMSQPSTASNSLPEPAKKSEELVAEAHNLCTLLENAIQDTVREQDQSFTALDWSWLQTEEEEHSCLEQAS
# [9] = target: T3, Inhibitor of nuclear factor kappa-B kinase subunit beta (Homo sapiens); conditions: at 1 µM
# [10] = target: T4, Inhibitor of nuclear factor kappa-B kinase subunit epsilon (Homo sapiens) (UniProt Q14164); conditions: at 0.1 µM
# T4 sequence (whole entry): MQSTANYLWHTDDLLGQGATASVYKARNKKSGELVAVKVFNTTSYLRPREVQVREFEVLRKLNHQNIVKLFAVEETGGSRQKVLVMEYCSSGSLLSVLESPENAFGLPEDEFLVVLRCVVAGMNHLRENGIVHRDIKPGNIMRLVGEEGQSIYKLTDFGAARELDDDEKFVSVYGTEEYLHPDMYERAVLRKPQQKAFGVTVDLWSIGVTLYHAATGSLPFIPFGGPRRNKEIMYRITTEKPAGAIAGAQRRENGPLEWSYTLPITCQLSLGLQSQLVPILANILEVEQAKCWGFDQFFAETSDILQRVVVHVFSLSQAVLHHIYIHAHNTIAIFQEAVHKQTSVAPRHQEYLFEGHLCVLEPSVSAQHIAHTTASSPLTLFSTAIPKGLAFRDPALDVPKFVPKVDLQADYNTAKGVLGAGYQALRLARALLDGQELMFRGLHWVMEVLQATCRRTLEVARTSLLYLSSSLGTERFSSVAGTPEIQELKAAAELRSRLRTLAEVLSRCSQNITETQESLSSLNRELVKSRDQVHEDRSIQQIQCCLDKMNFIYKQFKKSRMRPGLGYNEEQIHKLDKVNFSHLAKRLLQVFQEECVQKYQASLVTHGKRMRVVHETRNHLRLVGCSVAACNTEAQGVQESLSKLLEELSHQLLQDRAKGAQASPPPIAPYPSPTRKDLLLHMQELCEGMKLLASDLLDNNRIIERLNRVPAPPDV
# [11] = target: T4, Inhibitor of nuclear factor kappa-B kinase subunit epsilon (Homo sapiens); conditions: at 1 µM
# [12] = target: T5, Serine/threonine-protein kinase Nek1 (Homo sapiens) (UniProt Q96PY6); conditions: at 0.1 µM
# T5 sequence (whole entry): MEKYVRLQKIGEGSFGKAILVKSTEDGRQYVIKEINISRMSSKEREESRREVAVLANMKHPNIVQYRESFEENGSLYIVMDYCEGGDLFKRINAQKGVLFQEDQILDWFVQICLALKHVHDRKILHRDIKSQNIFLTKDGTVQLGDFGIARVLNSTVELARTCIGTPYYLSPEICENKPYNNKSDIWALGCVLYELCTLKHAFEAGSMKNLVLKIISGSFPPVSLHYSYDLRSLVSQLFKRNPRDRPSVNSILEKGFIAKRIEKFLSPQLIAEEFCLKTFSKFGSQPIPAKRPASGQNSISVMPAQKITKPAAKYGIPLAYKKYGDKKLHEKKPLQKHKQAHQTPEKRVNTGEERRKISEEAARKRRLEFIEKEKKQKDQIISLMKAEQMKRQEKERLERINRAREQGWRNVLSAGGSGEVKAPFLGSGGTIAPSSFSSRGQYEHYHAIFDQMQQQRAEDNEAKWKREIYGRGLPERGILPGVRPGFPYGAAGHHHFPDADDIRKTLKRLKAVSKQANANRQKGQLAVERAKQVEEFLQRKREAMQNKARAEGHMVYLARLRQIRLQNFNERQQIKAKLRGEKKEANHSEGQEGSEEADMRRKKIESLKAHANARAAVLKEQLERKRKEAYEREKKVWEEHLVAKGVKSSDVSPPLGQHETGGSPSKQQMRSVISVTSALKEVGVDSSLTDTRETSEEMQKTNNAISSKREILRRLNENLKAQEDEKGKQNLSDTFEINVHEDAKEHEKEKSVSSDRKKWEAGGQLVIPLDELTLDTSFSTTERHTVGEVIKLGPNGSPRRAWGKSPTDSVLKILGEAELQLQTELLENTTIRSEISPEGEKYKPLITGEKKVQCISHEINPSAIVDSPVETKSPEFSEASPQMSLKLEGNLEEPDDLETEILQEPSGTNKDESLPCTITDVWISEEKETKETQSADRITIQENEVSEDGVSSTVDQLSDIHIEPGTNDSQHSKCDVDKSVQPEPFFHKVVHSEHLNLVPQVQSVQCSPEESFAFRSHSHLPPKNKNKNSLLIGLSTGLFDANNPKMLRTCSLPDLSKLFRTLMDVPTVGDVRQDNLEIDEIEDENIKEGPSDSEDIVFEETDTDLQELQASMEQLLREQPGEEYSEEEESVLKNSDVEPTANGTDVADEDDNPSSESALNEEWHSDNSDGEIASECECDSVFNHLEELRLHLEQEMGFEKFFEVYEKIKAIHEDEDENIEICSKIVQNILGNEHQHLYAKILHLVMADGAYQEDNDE
# [13] = target: T5, Serine/threonine-protein kinase Nek1 (Homo sapiens); conditions: at 1 µM
# [14] = target: T6, Serine/threonine-protein kinase Nek2 (Homo sapiens) (UniProt P51955); conditions: at 0.1 µM
# T6 sequence (whole entry): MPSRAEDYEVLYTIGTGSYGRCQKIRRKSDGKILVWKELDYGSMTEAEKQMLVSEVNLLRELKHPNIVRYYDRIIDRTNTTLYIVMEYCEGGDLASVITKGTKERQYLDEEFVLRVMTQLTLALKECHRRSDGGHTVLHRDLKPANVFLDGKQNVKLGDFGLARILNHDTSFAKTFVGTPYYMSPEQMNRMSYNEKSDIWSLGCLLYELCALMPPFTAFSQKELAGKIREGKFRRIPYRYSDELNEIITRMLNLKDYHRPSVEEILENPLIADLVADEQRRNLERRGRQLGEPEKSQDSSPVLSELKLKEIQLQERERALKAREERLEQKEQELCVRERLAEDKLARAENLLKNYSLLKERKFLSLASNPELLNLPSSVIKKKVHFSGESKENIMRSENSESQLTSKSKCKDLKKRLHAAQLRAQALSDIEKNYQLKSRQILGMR
# [15] = target: T6, Serine/threonine-protein kinase Nek2 (Homo sapiens); conditions: at 1 µM
# [16] = target: Serine/threonine-protein kinase Nek6 (Homo sapiens) (UniProt Q9HC98); conditions: at 0.1 µM
# Serine/threonine-protein kinase Nek6 (Homo sapiens), sequence (Q9HC98 whole entry): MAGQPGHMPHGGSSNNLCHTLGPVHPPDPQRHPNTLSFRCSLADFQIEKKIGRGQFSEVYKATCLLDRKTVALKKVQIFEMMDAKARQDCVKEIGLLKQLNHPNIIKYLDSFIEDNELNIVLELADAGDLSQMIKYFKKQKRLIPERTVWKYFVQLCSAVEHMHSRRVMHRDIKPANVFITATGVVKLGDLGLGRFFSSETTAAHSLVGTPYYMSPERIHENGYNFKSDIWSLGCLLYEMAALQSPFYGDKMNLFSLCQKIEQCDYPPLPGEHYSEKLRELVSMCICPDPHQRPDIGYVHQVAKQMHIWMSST
# [17] = target: Serine/threonine-protein kinase Nek6 (Homo sapiens) (UniProt Q9HC98); conditions: at 1 µM
# [18] = target: Serine/threonine-protein kinase Nek7 (Homo sapiens) (UniProt Q8TDX7); conditions: at 0.1 µM
# Serine/threonine-protein kinase Nek7 (Homo sapiens), sequence (Q8TDX7 whole entry, looked up): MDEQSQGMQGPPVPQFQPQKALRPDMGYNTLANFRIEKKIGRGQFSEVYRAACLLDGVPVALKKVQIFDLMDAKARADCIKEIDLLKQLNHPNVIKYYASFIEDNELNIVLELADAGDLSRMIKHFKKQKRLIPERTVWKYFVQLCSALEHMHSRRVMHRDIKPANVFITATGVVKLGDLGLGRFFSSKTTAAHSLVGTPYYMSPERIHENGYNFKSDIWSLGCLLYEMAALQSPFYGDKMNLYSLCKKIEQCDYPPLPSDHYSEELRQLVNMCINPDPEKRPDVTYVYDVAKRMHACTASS
# [19] = target: Serine/threonine-protein kinase Nek7 (Homo sapiens) (UniProt Q8TDX7); conditions: at 1 µM
# [20] = target: T7, Serine/threonine-protein kinase Nek9 (Homo sapiens) (UniProt Q8TD19); conditions: at 0.1 µM;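 also: reported value is the mean percent inhibition of NEK9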
# T7 sequence (whole entry): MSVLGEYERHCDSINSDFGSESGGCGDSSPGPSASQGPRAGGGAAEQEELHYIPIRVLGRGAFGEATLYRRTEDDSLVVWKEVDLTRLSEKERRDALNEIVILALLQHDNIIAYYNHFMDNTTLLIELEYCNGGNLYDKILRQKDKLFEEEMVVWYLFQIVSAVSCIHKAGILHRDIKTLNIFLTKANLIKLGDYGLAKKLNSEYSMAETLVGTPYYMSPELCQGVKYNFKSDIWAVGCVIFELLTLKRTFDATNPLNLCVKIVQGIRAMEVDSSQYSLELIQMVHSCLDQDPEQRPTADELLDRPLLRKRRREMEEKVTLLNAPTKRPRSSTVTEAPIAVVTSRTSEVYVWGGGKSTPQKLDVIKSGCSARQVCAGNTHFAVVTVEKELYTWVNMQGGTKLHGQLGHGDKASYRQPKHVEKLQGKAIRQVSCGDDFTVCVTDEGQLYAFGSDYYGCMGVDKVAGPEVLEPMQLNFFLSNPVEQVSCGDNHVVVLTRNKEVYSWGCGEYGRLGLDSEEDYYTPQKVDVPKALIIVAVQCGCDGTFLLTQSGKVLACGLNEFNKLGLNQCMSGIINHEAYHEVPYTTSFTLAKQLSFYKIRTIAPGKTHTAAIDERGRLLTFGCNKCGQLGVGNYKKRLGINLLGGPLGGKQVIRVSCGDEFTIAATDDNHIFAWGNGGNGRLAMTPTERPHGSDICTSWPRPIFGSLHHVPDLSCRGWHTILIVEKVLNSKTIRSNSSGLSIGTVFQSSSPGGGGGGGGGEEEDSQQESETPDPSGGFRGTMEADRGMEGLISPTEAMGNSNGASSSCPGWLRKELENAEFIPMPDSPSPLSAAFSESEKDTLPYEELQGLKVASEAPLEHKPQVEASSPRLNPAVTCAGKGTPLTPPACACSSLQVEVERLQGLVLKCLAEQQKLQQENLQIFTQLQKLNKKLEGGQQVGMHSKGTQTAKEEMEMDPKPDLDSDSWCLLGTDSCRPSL
# Sphingosine kinase 1 (Homo sapiens), sequence (Q9NYA1 whole entry): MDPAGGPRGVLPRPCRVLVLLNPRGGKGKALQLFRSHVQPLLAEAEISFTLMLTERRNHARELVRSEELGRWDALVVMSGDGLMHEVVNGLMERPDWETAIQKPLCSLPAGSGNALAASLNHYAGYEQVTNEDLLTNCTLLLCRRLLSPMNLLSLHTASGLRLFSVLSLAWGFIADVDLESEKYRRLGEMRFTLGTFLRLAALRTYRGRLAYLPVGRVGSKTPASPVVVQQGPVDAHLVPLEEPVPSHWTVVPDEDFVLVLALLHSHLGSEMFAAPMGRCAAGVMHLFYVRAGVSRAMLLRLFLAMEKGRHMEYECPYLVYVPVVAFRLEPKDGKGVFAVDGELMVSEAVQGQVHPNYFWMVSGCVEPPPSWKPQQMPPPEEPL
smiles,measurement,setting,value
COc1ccc(-c2nn3ncccc3c2-c2ccnc(Nc3cccc(C(F)(F)F)c3)n2)cc1,inhibition,[1],1.42%
same,inhibition,[2],-1.04%
same,inhibition,[3],-0.08%
same,inhibition,[4],6.68%
same,inhibition,[5],1.12%
same,inhibition,[6],3.17%
same,inhibition,[7],8.21%
same,inhibition,[8],3.3%
same,inhibition,[9],4.64%
same,inhibition,[10],4.96%
same,inhibition,[11],4.37%
same,inhibition,[12],1.37%
same,inhibition,[13],0.9%
same,inhibition,[14],4.06%
same,inhibition,[15],1.46%
same,inhibition,[16],-1.61%
same,inhibition,[17],1.08%
same,inhibition,[18],1.12%
same,inhibition,[19],2.05%
same,inhibition,[20],6.48%
